In all, about 4,500 sequences were measured (“median log2 fold change of GCK-ALFA target abundance (FLAG IP / Myc IP barcode read proportion)”: median about 0.078, lowest 2% from about -0.6 on). This excerpt belongs to a sample that is enriched for the lowest values.
B1: GBRAP_74_6512 (protein)
chain: MEELLAKLKEAAEAKDVDKLVALALEIAETGDKETIEKAAEIVVAFVEANLDTLTPEELEKLSDALATLADKLMELGGDSEVVNRVAETAVALEKKLLAL
B2: GBRAP_52_5860 (protein)
chain: MVEEALEKLRKAVEAMKAGKEEEAEKILKEIVENFDEETILAAAEAFAKEMATATPEEAEAAFRTAEMLGKILEEAGFDEEVVTLIEDTIGAAVARVEAA
B3: GBRAP_139_3742 (protein)
chain: SEMEKKVEEAAKKVAELKDDPEAVADYLTETIASVDEETAEKIARAAVEVLADLPVEERLALDDLILDKLEEAGVDEDKITIVEAELNGGLARHAYAEEL
B4: GBRAP_139_3708 (protein)
chain: SALEEKVAEAKELTKETLENPEESIKKIVELLLSVSEEDLEVVVKAIAETLSEFPLDTAEELADKLLEEVKKRSKDEDKVNIVEAVLNGALARKAYEEEL
B5: GBRAP_80_6860 (protein)
chain: DEARLAAARARLKALLPEAAALIDEVVAIAKELGVPNADIADLLDALAELAEVDPELAKELLEELLEDLREEKEAGDAENALATVRGYAGEALMEAEELE
B6: GBRAP_95_7064 (protein)
chain: EEDLEIAEDLIDTAEDLVEIGLYEQAARAAKAAVEELKEIGYTGELALRAAEVLVKVAEATGNEEAAELAKEVLEEIRKAGGDEKKIEELEKRLEKALKK
B7: GBRAP_52_6171 (protein)
chain: SAEKARKMAEELLEAIKAGDEEKVKKILEEIAKNYTDEEIAAMLREVAKRVPSLSPEDQERVVEAALELEDIAVKAGHDENVLQIEVARVAAAAYDALQA
B8: GBRAP_53_6396 (protein)
chain: AEKEIKEGLKELEALIKRVKADPTLDPKEVAKEASALFKALVAAGAPEEELVKLAKELAEAVKAKGLGVEVSTALAKAAAEAGAEEVQYVFTEAAVEDLE
B9: GBRAP_160_4238 (protein)
chain: SEEIEKLREEITDEAELLLDVLLESPKSQWPAYARAFAGDIVQIVEENENVSDETEEKVAELADEMVAELVAARDASPEELAALLERFVERIVKTVEEGV
B10: GBRAP_128_3427 (protein)
chain: STAAKVAEVEALLEAMLTADAAEAAALARRIAALMLASDLETVEAMVEVILSMLPKFTAEQLEILADALREARPEFTPEKQLLVSEVEVAALNEAEEKEE
B11: GBRAP_160_4711 (protein)
chain: MEVKEKLKKYVEEEFEEAKELIKGESIEQRAIIVEGTIGEIIMELFEEEEASDELIDEVDKIGDELVETILANPDLTEEEIEELIEKAEEEIKKAIDKYV
B12: GBRAP_39_5693 (protein)
chain: EEDEENEDHVSYLQALAAKRLYETGISLEEATKEAKKILEEEAKRNPELKELLEELIKLAEEKGDEAKEVLIGVAVLIEEGEPKEEIKEHIEKAIKYFKK
B13: GBRAP_95_7034 (protein)
chain: EDDKLALESALEVAVAAAELGDEEAAARALKEALELLKKAGKVKLDPELLKETIEVIREVGVKKLPKEEVLELLELLKESAETEEVKKLAEEAIEEVKKR
B14: GBRAP_74_6536 (protein)
chain: SEEKEKVIKEINEAETIEEAIEITEKVLETDDKELARAAVQELLLKAAERKDELTLEEAERLVEVIVRAFEKNGIVVETREEAEALNTVLTKALELEEKA
B15: GBRAP_166_4984 (protein)
chain: MEEELVEELKKYLEELAEKMKEAGPEERQELVAEAAERLAEAREKGLSREKLGELVEYLLRLAREVGIPISAVEGALSILADLDEEEIDILDEAARRVAA
B16: GBRAP_128_3314 (protein)
chain: MDEERLEEAREIVERMKEADLEELAELTRRLAELLGTLTPEERDIVAEIFREGLKELSAEKLDVVADVLREVRPSLDPETANVVADLEVEALNEAVEKEE
B17: GBRAP_74_6519 (protein)
chain: EEELLAALEAAAAAGDAATAVALARRIVAEGSLEAVERAARIMVAFVERHADALSPEELEAVADALAELADELMLRGGDSEVVLAVARAAVALEERRRAL
B18: GBRAP_128_3579 (protein)
chain: SVEEVRAEVRALLEAMKTADAAEQKAIATEIATRFTTLTPEERRAAAETIEELLPELSAEQLDILADALRAARPTADPEAANLLADVEVAALNEALEKEE
B19: GBRAP_160_4226 (protein)
chain: METVEKIVKVFRDTFLEALELIEGESAEERAVILDVAVGEVILEVSEIEEATDEMEEVVDKKAEALAAALLAAADASAAERRALVDKAAAELRKELEKIE
B20: GBRAP_184_5358 (protein)
chain: EVRHLSVTVETKEEAVEKLAEAREEIRASGLPTVLVVELKNADLETVETVMELLAELREEGLIERGIVVVDDDRSEEEIDKMVELADRYGVDLVVAIPEE
B21: GBRAP_159_3958 (protein)
chain: MEELEKRVKEAKEKAKDNPEVVKLIEEVYDLIKEGEDAETIADFTVGSIVTLDVTPEEARLVLSVLPEETRRLAAEDLAYLAEELGREDLAAAARAILEE
B22: GBRAP_128_3325 (protein)
chain: MNEERIKEAEEIIKEIVKADVEEAKKLTEELLKLMETMTDEERDIVVEIMEKELEKLDAEKLDAIADTIRELQPTLDPLTARYAAEIEVEALNLAEEKEE
B23: GBRAP_160_4149 (protein)
chain: SEELKKLIKEIKEITEEAIKLMEGETPEEAKVIAKVALGEIVMLVESNEEVSEETEEKVGEIADEAEEYLDENPDLTVEEIKELLKKAGEEVIKIIEEEL
B24: GBRAP_160_4147 (protein)
chain: SAELKALIEEIREITEEAIKLMEGETPEEAKVIARVALGEIVMLVFSNEAVSEETEEEVGEVADEAEAHLRANPDLTVEEIKAILREAGEEVIEIIEKEV
B25: GBRAP_52_5941 (protein)
chain: SSSRLKEIAEELIKLALAGDEEGLRKKAREIAKTYSDEEILAIAKEIAKMAKEAPKEDLDAYFRLMEILTEELEKEGRSEELISEIEGLMAKAMYENELK
B26: GBRAP_160_4588 (protein)
chain: MESLEKMKEIVREELEEAKEMIVGETAEQRATIVLGAGGEIVMELSENPEASDELEDEVLKIADEAADTILANPNITEEEFNALLDEMEKKMIEAIEKHL
B27: GBRAP_11_2927 (protein)
chain: KKEKIKEIAELAEELAEAADRLIAEGTDNEELRKKLEELLEKLVELVKEYGDEADKKDAEHMRELWEKAKADPANAVQYLTELRNEARVLSGIYLLEYDE
B28: GBRAP_139_3733 (protein)
chain: SADDAAVAEVVALTKRSVETGGALVAEIADALNALDEDTADRAAEAMAEVLETQPFDVAEALFDALIDTLLTEHKNEDLATIVEAAANRALARIAVREEA
B29: GBRAP_52_6365 (protein)
chain: MLEEAVELLRKAVEATLAGKEEEAEEILKEIVENFSDETIVKAVERLAEEVATKTLEEAEAFLDTAIRLADIMLEAGRDEAKADEIEAIAAKAYSAVLAK

target: GABARAP, O95166; experiment: median log2 fold change of GCK-ALFA target abundance (FLAG IP / Myc IP barcode read proportion) (log2 ratio); each designed protein is fused to an ALFA-tag nanobody in HEK293 cells to bring the named protein to FLAG-tagged glucokinase (GCK); Myc marks an untargeted standard; higher = target protein stabilised (more abundant); conditions: target protein: 3xFLAG-MCP-GCK-ALFA reporter; HEK293 landing pad (RPLP)
Procedure: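 LABEL-seq trans screen in HEK293 landing-pad cells. Each de novo designed 100-aa effector handle, binding the indicated effector (E3 ligase, DUB or autophagy protein), is fused to a constant NbALFA target handle and induced with 2 ug/mL doxycycline. A FLAG-MCP-GCK-ALFA target and a Myc-MCP standard reporter were transfected, and after 48 h circRNA barcodes were recovered by anti-FLAG and anti-Myc IP and sequenced. The value is the median across barcodes (at least 3 per design) of log2(FLAG/Myc read-proportion ratio), with the two transfection replicates pooled. Negative values mean degradation and positive values mean stabilisation of the target.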

Chain of GABARAP, O95166 (O95166 whole entry, the tested form may be a part): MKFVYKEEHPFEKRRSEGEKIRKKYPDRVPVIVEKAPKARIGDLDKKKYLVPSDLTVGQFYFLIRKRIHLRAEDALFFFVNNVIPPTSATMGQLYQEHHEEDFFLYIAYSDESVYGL

Binder	median log2 fold change
B1	0.23
B2	0.165
B3	0.187
B4	0.163
B5	-0.593
B6	0.373
B7	-0.631
B8	0.274
B9	-0.458
B10	0.18
B11	-0.152
B12	0.24
B13	0.352
B14	-0.769
B15	0.23
B16	0.162
B17	-0.0734
B18	0.177
B19	-0.651
B20	-0.0422
B21	0.0598
B22	0.156
B23	-0.271
B24	-0.617
B25	0.165
B26	-0.211
B27	0.134
B28	0.133
B29	-0.000301

Source: the supplement of paper PMC12632987
